Results taken from PubChem BioAssay AID602410 (Johns Hopkins Ion Channel Center, 2012).
About 2,800 (0.82%) of roughly 340,000 compounds were called active.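 How the source made its calls: active means B-score under library mean minus 4 SD, starting fluorescence ratio at most library mean plus 5 SD; inactive means the rest.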 Only a selection was taken, and actives are over-represented in it overall.

target: Potassium channel subfamily K member 3 (Homo sapiens) (UniProt O14649); test: blockers of TASK1 two-pore potassium channel – CHO cells, FluxOR thallium flux, B-score, primary screen (AID 602410); details: CHO-KCNK3 thallium flux, FluxOR fluorescence, at 10 µM; stronger effect = lower value;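 on B-score: more negative B-score means stronger inhibition of thallium flux through KCNK3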
Sequence (O14649 whole entry, looked up): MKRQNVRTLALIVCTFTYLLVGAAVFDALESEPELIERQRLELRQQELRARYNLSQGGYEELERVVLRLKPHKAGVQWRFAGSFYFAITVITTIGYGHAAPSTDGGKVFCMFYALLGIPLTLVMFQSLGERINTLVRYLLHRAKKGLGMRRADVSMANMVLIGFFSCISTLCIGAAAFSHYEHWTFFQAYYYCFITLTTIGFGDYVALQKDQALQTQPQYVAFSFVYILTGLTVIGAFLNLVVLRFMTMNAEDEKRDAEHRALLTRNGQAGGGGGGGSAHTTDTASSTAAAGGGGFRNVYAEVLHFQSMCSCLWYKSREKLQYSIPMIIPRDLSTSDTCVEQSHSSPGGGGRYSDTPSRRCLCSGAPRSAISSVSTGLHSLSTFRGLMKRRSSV

SMILES	B-score
Oc1ccc(/C=N/Nc2nc(-c3ccccc3F)nc3ccccc23)c(O)c1	-11 (active)
CCc1ccccc1NC(=O)NCCN1CCCCC1	inactive
O=C(NCCc1csc(-c2ccccc2)n1)c1ccccc1F	inactive
CCOC(=O)CSc1nc2c(sc(=S)n2CCc2ccccc2)c(=O)n1Cc1ccco1	-9.18 (active)
CC(=O)c1ccc(NC(=O)C(C)NCc2ccc(Cl)cc2)cc1 (stereo not drawn)	inactive
CCCC(=O)Nc1cccc(NC(=S)NC(=O)C(C)Oc2ccc(Cl)cc2Cl)c1 (stereo not drawn)	inactive
CC(C(=O)c1ccc(-c2ccccc2)cc1)[n+]1cccc(Br)c1 (stereo not drawn)	inactive
CCOC(=O)N1CCN(C(=O)c2ccc3c(c2)N(Cc2ccc(C)cc2)CCS3)CC1	inactive
Cc1ccc(F)c(NC(=O)CCc2ccccc2)c1	inactive
Cc1ccc2nc(NC(=O)C3CSC4(C)CCC(=O)N34)sc2c1 (stereo not drawn)	inactive
CC1(C)Cc2ccccc2-c2nnc(-c3cccc(O)c3)n21	inactive
c1ccc(-c2cc(N3CCCCC3)c3ccccc3n2)cc1	inactive
CCC(C)Sc1nc2c(c(=O)[nH]c(=O)n2C)n1CC(O)COc1cccc2ccccc12 (stereo not drawn)	inactive
COC(=O)c1cccc(-n2[nH]nnc2=S)c1	inactive
CC(C)(C)OC(=O)Nc1ccc([C@@H](NC(=O)OC(C)(C)C)C(=O)OC(C)(C)C)cc1	inactive
CC(=O)Nc1ccc(NC(=O)C(C)OC(=O)c2ccccc2C(=O)c2ccc(Cl)c([N+](=O)[O-])c2)cc1 (stereo not drawn)	inactive
CC(=O)N1CCCc2cc(S(=O)(=O)N3CCCC(C(=O)N4CCN(c5cccc(Cl)c5)CC4)C3)ccc21 (stereo not drawn)	-9.62 (active)
COc1ccc(S(=O)(=O)N(C)CC(=O)NCCCN2CCOCC2)cc1Cl	inactive
COc1cccc(/C=N/Nc2ccc(S(=O)(=O)Nc3ccccc3C(=O)O)cc2[N+](=O)[O-])c1O	inactive
Cc1ccc(C)c(C(=O)COC(=O)Cn2[nH]c(=O)c3ccccc3c2=O)c1	-9.1 (active)
CN(C)S(=O)(=O)c1ccc(NC(=O)COC(=O)Cn2[nH]c(=O)c3ccccc3c2=O)cc1	inactive
COC(=O)c1cc(NC2c3ccccc3C(=O)N2c2ccc(Cl)cn2)cc(C(=O)OC)c1 (stereo not drawn)	-10.8 (active)
CC1CCCCC12NC(=O)N(CC(=O)OCc1c(F)cccc1Cl)C2=O (stereo not drawn)	inactive
CCc1ccc(-n2c(=S)sc3c(=O)n(-c4ccccc4OC)c(=S)[nH]c32)cc1	-11 (active)
Cc1ccc(C(=O)N/N=C\c2cc(Br)c(Br)o2)cn1	inactive
CC(C)(C)c1nnc(N/N=C/c2ccc(O)cc2)n(N)c1=O	inactive

SMILES	B-score
COc1ccc(N2CCN(S(=O)(=O)c3ccc4c(c3)NC(=O)C(C)C(=O)N4)CC2)cc1 (stereo not drawn)	inactive
Cc1cccc(N(C(=O)Cn2nnc(-c3ccc(C)o3)n2)C(C(=O)NC2CCCC2)c2ccncc2)c1 (stereo not drawn)	inactive
CCc1ccc2nc3sc(C(=O)Nc4nnc(CC)s4)c(N)c3cc2c1	-9.98 (active)
O=S(=O)(c1cccc(-c2cn3ccccc3n2)c1)N1CCCC1	inactive
CCOc1ccccc1NC(=O)c1cc(S(=O)(=O)N2CCC3(CC2)OCCO3)ccc1F	inactive
Cc1nc(CNS(=O)(=O)c2cc([N+](=O)[O-])ccc2C)cs1	inactive
O=C(CC1NCCNC1=O)Nc1ccc(Oc2ccccc2)cc1 (stereo not drawn)	inactive
COc1cc(CNCc2ccc(OC)c3ccccc23)cc(OC)c1OC	inactive
CCOC(=O)Cc1csc(NC(=O)CSc2nnc(-c3cccnc3)n2Cc2ccco2)n1	inactive
O=C(c1c(F)cccc1Cl)N1CCN(S(=O)(=O)c2ccc3c(c2)OCCCO3)CC1	inactive
Cc1nc(NC(CC(C)C)C(=O)O)c2nc(C)oc2n1 (stereo not drawn)	inactive
O=S(=O)(O)CCN1CCOCC1	inactive
O=[N+]([O-])c1cc([N+](=O)[O-])c(Oc2cc(F)cc(F)c2F)cc1NN1CCCCC1	inactive
O=C(O)C(CCc1ccccn1)c1ccccc1 (stereo not drawn)	inactive
O=C(Cn1nc(CNc2ccc(Cl)cc2)[n+]2c1CCCCC2)c1ccc(Cl)cc1	inactive
Cc1nc(=O)c(-c2ccccc2)c(C)n1-c1ccc(Br)cc1	inactive
c1ccc(CN=C2Nc3ccccc3CS2)nc1	inactive
CCOC(=O)c1c(N)sc2c1CCCC2=O	inactive
O=C(CSc1ccccc1)Nc1cc(Cl)ccc1Oc1ccccc1	inactive
COc1ccc(C(C)=O)cc1CN1C(=O)NC2(CCCCC2C)C1=O (stereo not drawn)	inactive
N#C/C(=C\C1=C(N2CCOCC2)C(=C\c2ccccc2)/CC1)C(=O)Nc1ccccc1F	inactive
CCC1CCCCN1C(=O)Nc1cccc(NC(=O)N2CCCCC2CC)c1 (stereo not drawn)	-10.6 (active)
COC(=O)c1nc(NC(=O)c2ccc(C(C)(C)C)cc2)n[nH]1	inactive
CCOC(=O)[C@@H]1[C@H]2COc3ccc(Br)cc3[C@H]2N2C(=O)N(c3ccc(C)cc3)C(=O)[C@@]12C	inactive
Cc1ccc(CSc2nc3[nH]ncc3c(=O)[nH]2)cc1	inactive
Cc1cccc(C)c1N1CCN(S(=O)(=O)N2CCOCC2)CC1	inactive

SMILES	B-score
CC1CC(C)CN(c2ccc(S(=O)(=O)N3CCOCC3)cc2)C1 (stereo not drawn)	inactive
CN(Cc1ccccc1)C(=O)c1ccc(COc2ccccc2)cc1	inactive
CS(=O)(=O)c1ccc(-c2nnn(CC(=O)Nc3ccc4c(c3)OCCO4)n2)cc1	inactive
CC(C)(CCl)C(=O)Nc1ccc(Sc2ccc(F)cc2)cc1	-12 (active)
O=C1CCC[C@@H]2CC(N3CCCCC3)C[C@@H]3CCN1[C@H]23 (stereo partly drawn)	inactive
COc1ccc(CCNC(=O)c2ccccc2OCc2ccccc2)cc1	inactive
CCOc1ccc(N(C)Cc2cc(=O)oc3ccc(OC)cc23)cc1	inactive
O=C(N/N=C/c1cccc(O)c1)c1cc2c(ccc3ccccc32)o1	inactive
Cc1cccc(N(Cc2ccccc2)C(=O)c2cc(S(=O)(=O)N3CCOCC3)ccc2F)c1	inactive
C=C1CCC(N(O)c2cc(C)on2)C(=C)CCC2C1CC2(C)C (stereo not drawn)	inactive
CSc1cccc(NC(=S)N(Cc2ccccc2)Cc2ccccn2)c1	inactive
CC(C)(C)C(=O)Nc1c(Br)c(C2CC2)nn1-c1ccccc1	inactive
O=C(Nc1ccccc1)O/N=C1\CCCCC1c1ccc([N+](=O)[O-])cc1[N+](=O)[O-] (stereo not drawn)	-9.88 (active)
CCCN=C1NC(=O)C(CC(=O)NCCc2ccc(OC)c(OC)c2)S1 (stereo not drawn)	inactive
Fc1cc(Br)ccc1NC(=S)Nc1cccnc1	inactive
CCCn1nnc(NC(=O)COc2ccc(CC)cc2)n1	inactive
COc1cc(C(=S)NCc2ccccc2)cc(Br)c1O	inactive
O=C(CCNS(=O)(=O)c1ccccc1C(F)(F)F)NCc1ccc2c(c1)OCO2	inactive
COc1ccccc1Oc1ccc(N2CC(C(=O)OCC(=O)c3ccc(F)cc3)CC2=O)cc1 (stereo not drawn)	inactive
CCn1nnnc1SCC(=O)c1ccc(C)cc1C	inactive
CCOc1ccc2[nH]c(=O)c(CN(Cc3nnnn3Cc3ccccc3)CC3CCCO3)cc2c1 (stereo not drawn)	inactive
O=S(=O)(Cc1noc(-c2ccc(OC(F)(F)F)cc2)n1)c1ccc(F)cc1	inactive
Cc1ccccc1CC1(CO)CCCN(C(=O)c2cc(-c3ccccc3)no2)C1 (stereo not drawn)	inactive
COCCCNC(=O)CCc1nc2cccnc2n1Cc1ccc(OC)cc1	inactive
CCn1cc(C(=O)NCCCN2CCCCCC2)c(=O)c2cc(S(=O)(=O)N3CCc4ccccc4C3)ccc21	inactive
COc1ccc(Nc2ncnc3ccc(Br)cc23)c(OC)c1	inactive

SMILES	B-score
Fc1cccc2ncnc(OCc3ccccc3)c12	inactive
COc1ccc(Cl)cc1NC(=O)C(C)N1CCc2ccccc21 (stereo not drawn)	-8.75 (active)
O=C(N/N=C/c1cccc(OCc2ccccc2)c1)c1ccc(Br)o1	-9.25 (active)
FC(F)(F)c1cc(-c2ccco2)nc(NCc2ccc(Cl)cc2)n1	-8.85 (active)
Cc1c(C(=O)N2CCCc3ccccc32)sc2nc(-c3ccccc3)cn12	-9.27 (active)
Cc1cccc(C2c3c(n(C)c(=O)n(C)c3=O)N=C3c4ccccc4C(=O)C32)c1 (stereo not drawn)	inactive
CCCC(c1nnnn1C(C)(C)C)N1CCN(Cc2ccccc2)CC1 (stereo not drawn)	inactive
COc1cc(C(=O)CCc2ccc3c(c2)OCO3)cc(OC)c1OC	inactive
COc1cc(C(=S)N2CCOCC2)cc(OC)c1OC(=O)c1cc([N+](=O)[O-])cc([N+](=O)[O-])c1	inactive
CC(C)N(Cc1ccccc1)C(=O)COC(=O)c1cnccn1	inactive
COc1ccc(Nc2ncnc3sc(-c4ccccc4)cc23)c(OC)c1	-12 (active)
CC1(c2ccccc2)NC(=O)N(CC(=O)Nc2cc(Cl)ccc2N2CCOCC2)C1=O (stereo not drawn)	inactive
COc1ccc(Nc2ncnc3sc(C)cc23)cc1	inactive
COc1ccccc1N1CCC(N2CCN(CC(C)(C)C)C(CCO)C2)CC1 (stereo not drawn)	inactive
CCn1cc(C(=O)N2CCN(Cc3ccc4c(c3)OCO4)CC2)c2cc(OC)c(OC)cc2c1=O	inactive
O=C1NC(c2ccncc2)Nc2sc3c(c21)CCCC3 (stereo not drawn)	inactive
COc1ccc(CN(C)C(=O)c2cc(-c3ccc(C)cc3C)nc3ccccc23)c(OC)c1OC	-12.7 (active)
CC(=O)N1CCCc2cc(S(=O)(=O)CCC(=O)N3CCN(c4ccccc4)CC3)ccc21	inactive
CC(C)C(=O)N1CCN(CCN=CC2=C(O)CC(c3ccco3)CC2=O)CC1 (stereo not drawn)	inactive
CCOC(=O)C1CCCN(C(=O)c2sc3nc(C)nc(N4CCOCC4)c3c2C)C1 (stereo not drawn)	inactive
CC(C)CCNC(=O)CN(C(=O)Cn1nnc(-c2ccc(F)cc2)n1)C1CCCC1	inactive
CSc1cccc(NC(=S)N(C(C)C)C(C)c2ccccn2)c1 (stereo not drawn)	-10.1 (active)
COc1ccc2c(c1)c(=Cc1ccc(N(C)C)cc1)c1cc(-c3ccccc3)[n+](C)n12	-15.6 (active)
C=CCSc1nnc(N2C(=O)C(O)=C(C(=O)c3ccco3)C2c2ccc(F)cc2)s1 (stereo not drawn)	-10.6 (active)
S=C(NCCc1ccccc1)N1CCn2cccc2C1c1ccncc1 (stereo not drawn)	inactive
